The term viability denotes a read-out of living cells in per cent, often relative to untreated cells. As usually defined, the remaining activity is the signal under treatment as a percentage of the control signal. One may read the inhibition as the relative decrease from the control value, in per cent.

Assay [1] is described as follows: liver-stage malaria parasite growth inhibition, primary screen, cell-based, HepG2, luciferase luminescence, HepG2 viability (AID 624349; in the data active = parasite load remaining mostly below about 12%, no sharp cut-off; inactive = mostly above about 10%;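 note: 100% = mean of DMSO negative control wells on the same plate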). Conditions: P. berghei liver stage in HepG2, luciferase luminescence, concentration not given here; parasite load remaining: stronger effect = lower value; viability: measured here: HepG2 viability without parasites.
Assay [2] deals with Aerobactin synthetase IucA (Klebsiella pneumoniae). The assay is described as follows: IucA aerobactin synthetase inhibitors, biochemical, Tocris library, absorbance (AID 1345561).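 Note: 100% = enzyme without compound and 0% = no enzyme.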 Conditions: purified IucA enzyme assay, absorbance (OD) read-out; stronger effect = lower value;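 tested at 8 µM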.
Assay [3] can be described thus: sensitizers of A549 cells to miR-34 induction, primary screen, imaging, A549 dox-inducible miR-34, nuclei and caspase counts (AID 1347080;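 active = compounds whose cell count with miR-34 switched on is under 0.7 times the count with it off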). As to conditions: A549 miR-34 inducible, Hoechst nuclei count, 48 h.
The nature of assay [4]: survival rescue of mitochondrial mutant cells in low glucose, primary screen, MELAS cybrids, Rieske KO mouse fibroblasts, CellTiter-Glo (AID 1508586;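 active = mean z-score across replicates of 1.96 or higher in either the MELAS or the Rieske mutant cell line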;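 note: z relative to plate mean and SD of compound and empty wells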). (In general: Cellular ATP, detected with luciferase, serves as a proxy for viable cell number.)
Assay [5] is described as follows: viability rescue of complex I mutant cybrids, primary screen, cell-based, galactose medium, ATP luminescence (AID 1645843;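 active = z-score of at least 1.8 in each of two replicates, scored against plate mean and spread of sample wells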;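 note: positive z means more ATP and so rescue of galactose-driven cybrid death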). As to conditions: complex I mutant cybrid cells, 72 h, stronger effect = higher value.
The nature of assay [6]: modifiers of HSF1 nuclear foci, imaging, Selleck Cancer Library (AID 1347162; in the data active = plate-normalised HSF1 focus index below about 0.46). Conditions: human cells, at 10 µM; SSMD: measured here: HSF1 foci SSMD mean; cell count: measured here: cell number; plate-normalised HSF1 focus index: stronger effect = lower value.
Assay [7] can be described thus: inhibitors of Cryptococcus chitosan production, flow cytometry, Cibacron Brilliant Red staining (AID 1347148).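 Note: compound exposure lasted three days at 37 degrees C.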 As to conditions: Cryptococcus neoformans chitosan, stronger effect = lower value; at 10 µM unless noted. A general note: In flow cytometry, cells or beads pass a laser one at a time.
Assay [8] deals with Hepatitis C virus NS3 helicase. The assay is described as follows: HCV NS3 helicase inhibitors, primary screen, biochemical, fluorescence polarization, LOPAC1280 library (AID 687035; in the data active = inhibition above about 37%). As to conditions: Purified HCV NS3 helicase, Cy5-dT15 ssDNA binding fluorescence polarization; stronger effect = higher value; concentration not given here. In general terms: Fluorescence polarisation rises when a labelled molecule tumbles more slowly, as on binding a larger partner.

The nature of assay [9]: Cy5 fluorescence quenching or enhancement artefacts, artefact control for HCV NS3 helicase inhibitor project, biochemical, LOPAC1280 (AID 687037). As to conditions: Cy5-DNA-NS3h complex fluorescence interference counterscreen.
Assay [10] in a line: circadian clock period modulators, cell-based, LOPAC library, luminescence reporter (AID 2774).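 Note: values are relative to mean of DMSO wells on each plate.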 As to conditions: circadian reporter cells, at 7 µM, actives lie on both sides.
Where [11] appears, read: stronger effect = lower value, cell number ratio, induced over uninduced.
The mark [12] stands for this setting: measured here: relative caspase fold change +Dox/-Dox.
Where [13] appears, read: measured here: total cells with miR-34 induction, stronger effect = lower value.
[14] abbreviates: measured here: total cells without miR-34 induction.
Where [15] appears, read: MELAS cybrid survival, CellTiter-Glo 48 h, stronger effect = higher value.
The mark [16] stands for this setting: Rieske KO mouse fibroblast survival, CellTiter-Glo 72 h.

Where “and” joins values, the source holds several entries; their conditions need not be identical. Equal entries are not always repeated. Calls of active or inactive are those of the source. Unless noted, the rule behind the calls is not given here.

As to `COc1ccc(C(=O)Nc2sc3c(c2C(N)=O)CCCC3)cc1OC`, the parasite load remaining in assay [1] is 36.2% (inactive). Further, the viability in [1] was determined as 126%. In addition, the remaining activity in [2] is 100% (inactive). The fold change in [3] (setting [11]) was 0.968 (inactive) and 0.928 (inactive); in [3] (setting [12]), 0.55 and 1.37. The cell count is 7430 and 8340 in [3] (setting [13]); 7670 and 8990 in assay [3] (setting [14]). Moreover, the z-score is -0.293 (inactive) in assay [4] (setting [15]), 0.823 in assay [4] (setting [16]) and 1.42 (inactive) in [5].
Take `Nc1[nH]nc2nnc(-c3c(-c4ccccc4)nn4ccccc34)cc12`: in assay [1], the parasite load remaining is 43.4% (inactive) and the viability worked out at 122%. The remaining activity in assay [2] was 115% (inactive). Moreover, in assay [3] (setting [11]), the fold change was 1.01 (inactive). Also, the fold change in assay [3] (setting [12]) was 3.36. Besides, the cell count in assay [3] (setting [13]) stood at 6630. Besides, in assay [3] (setting [14]), the cell count came out at 6550. Besides, in assay [6], the SSMD is 2.88, the cell count was determined as 7090 and the plate-normalised HSF1 focus index is 1.16 (inactive). Further, the z-score in assay [5] was 1.04 (inactive).
For the compound `Cc1c(C2CCN(CCc3ccccc3)CC2)noc1-c1ccc(Cl)cc1`, in assay [2], the remaining activity is 92.3% (inactive). Besides, the fold change is 0.891 (inactive) in [3] (setting [11]) and 0.892 in assay [3] (setting [12]). Also, the values for the cell count in assay [3] (setting [13]) and in [3] (setting [14]) were 6770 and 7590, respectively. Moreover, the z-score in [5] is -0.21 (inactive).
Regarding `COC(=O)C1=C(C)NC(C)=C([N+](=O)[O-])[C@H]1c1ccccc1C(F)(F)F`, the remaining activity in assay [2] is 113% (inactive). The fold change was 0.834 (inactive) in assay [3] (setting [11]) and 1.13 in [3] (setting [12]). Further, the cell count in [3] (setting [13]) amounted to 7130; in assay [3] (setting [14]), 8550. In addition, the fold fluorescence in assay [7] is 5.36 [at 140.3 µM] (inactive). Besides, the z-score in [5] is -0.645 (inactive).
Turning to `COC(=O)C1=C(C)NC(C)=C(C(=O)OCCCN2CCC(c3ccccc3)(c3ccccc3)CC2)[C@H]1c1cccc([N+](=O)[O-])c1`, the remaining activity in assay [2] is 116% (inactive). For the same compound, the fold change was 0.98 (inactive) in assay [3] (setting [11]) and 1.09 in [3] (setting [12]). Moreover, the results for the cell count in assay [3] (setting [13]), in assay [3] (setting [14]) and in assay [6] were 562, 574 and 6310, respectively. Moreover, the fold fluorescence in [7] is 5.27 [at 82 µM] (inactive). For the same compound, the SSMD in assay [6] is -1.25. Moreover, the plate-normalised HSF1 focus index in [6] was 0.927 (inactive). The z-score in assay [5] is -0.83 (inactive).
For `OC(c1ccccc1)C1CCN(CCc2ccccc2)CC1` (stereo not drawn), the remaining activity in [2] is 96.8% (inactive). Moreover, the fold change in assay [3] (setting [11]) was 0.917 (inactive); in [3] (setting [12]) it was 0.92. Besides, the results for the cell count in [3] (setting [13]) and in [3] (setting [14]) were 8660 and 9440, respectively. Also, the z-score in [5] was -0.035 (inactive).
For the compound `C1CCC(N=C(NC23CC4CC(CC(C4)C2)C3)N2CCOCC2)CC1`, the inhibition in assay [8] is -4% (inactive). For the same compound, in assay [9], the fluorescence ratio (interference) is 1 (inactive). Besides, the remaining activity in [2] is 116% (inactive). Moreover, the fold change in assay [3] (setting [11]) was 0.989 (inactive); in assay [3] (setting [12]), 0.888. In addition, the figures for the cell count in assay [3] (setting [13]) and in assay [3] (setting [14]) were 8260 and 8350, respectively. Also, in [7], the fold fluorescence is 11.7 [at 130.9 µM] (inactive). The z-score in [5] was -0.33 (inactive).
With `CC[C@@H](C)[C@H]1O[C@]2(CC[C@@H]1C)C[C@@H]1C[C@@H](C/C=C(\C)[C@@H](O[C@H]3C[C@H](OC)[C@@H](O[C@H]4C[C@H](OC)[C@@H](O)[C@H](C)O4)[C@H](C)O3)[C@@H](C)/C=C/C=C3\CO[C@@H]4[C@H](O)C(C)=CC(C(=O)O1)[C@]34O)O2` (stereo partly drawn) (tested in a mixture with another compound), in assay [2], the remaining activity is 124% (inactive). Moreover, the values for the fold change in [3] (setting [11]) and in assay [3] (setting [12]) were 0.987 (inactive) and 1.53, respectively. Moreover, the cell count in assay [3] (setting [13]) is 507; in assay [3] (setting [14]), 514. Further, the z-score in assay [5] is -1.04 (inactive).
For the compound `CN(C)CCCCSC(=N)N`, in assay [10], the period change is 0.15 h (inactive). For the same compound, the remaining activity in assay [2] was 110% (inactive). In addition, the fold change is 0.981 (inactive) in [3] (setting [11]) and 0.637 in [3] (setting [12]). Further, the cell count is 8600 in [3] (setting [13]), 8770 in [3] (setting [14]) and 6740 in assay [6]. In assay [6], this compound returned an SSMD of 1.03. In assay [6], the plate-normalised HSF1 focus index was 1.06 (inactive). In addition, the z-score in [5] was 0.38 (inactive).
Turning to `NC(=O)c1sc(-c2ccsc2)cc1N`, the remaining activity in assay [2] was 88.4% (inactive). Also, the fold change in assay [3] (setting [11]) was 0.841 (inactive) and 0.869 (inactive); in assay [3] (setting [12]), 0.888 and 1.88. The cell count is 8280 and 7870 in assay [3] (setting [13]); 9850 and 9060 in [3] (setting [14]). The z-score in [4] (setting [15]) is -0.221 (inactive); in assay [4] (setting [16]), -0.163; in [5], 0.36 (inactive).

The record behind these values is PubChem BioAssay.
